In the library only some 3.5% were active in any assay of this set; here they are far more common.
mHTT CaM bind = disrupts binding of mutant huntingtin to calmodulin; P42858; AlphaScreen His-mHTT/GST-CaM binding, luminescence; inhibition, % at 15 µM; 190,000 tested, 3.6% active; AID 1671202;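 further: 0% = both proteins with DMSO and 100% = one protein alone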
Target sequence (P42858 whole entry, looked up, stated change not applied): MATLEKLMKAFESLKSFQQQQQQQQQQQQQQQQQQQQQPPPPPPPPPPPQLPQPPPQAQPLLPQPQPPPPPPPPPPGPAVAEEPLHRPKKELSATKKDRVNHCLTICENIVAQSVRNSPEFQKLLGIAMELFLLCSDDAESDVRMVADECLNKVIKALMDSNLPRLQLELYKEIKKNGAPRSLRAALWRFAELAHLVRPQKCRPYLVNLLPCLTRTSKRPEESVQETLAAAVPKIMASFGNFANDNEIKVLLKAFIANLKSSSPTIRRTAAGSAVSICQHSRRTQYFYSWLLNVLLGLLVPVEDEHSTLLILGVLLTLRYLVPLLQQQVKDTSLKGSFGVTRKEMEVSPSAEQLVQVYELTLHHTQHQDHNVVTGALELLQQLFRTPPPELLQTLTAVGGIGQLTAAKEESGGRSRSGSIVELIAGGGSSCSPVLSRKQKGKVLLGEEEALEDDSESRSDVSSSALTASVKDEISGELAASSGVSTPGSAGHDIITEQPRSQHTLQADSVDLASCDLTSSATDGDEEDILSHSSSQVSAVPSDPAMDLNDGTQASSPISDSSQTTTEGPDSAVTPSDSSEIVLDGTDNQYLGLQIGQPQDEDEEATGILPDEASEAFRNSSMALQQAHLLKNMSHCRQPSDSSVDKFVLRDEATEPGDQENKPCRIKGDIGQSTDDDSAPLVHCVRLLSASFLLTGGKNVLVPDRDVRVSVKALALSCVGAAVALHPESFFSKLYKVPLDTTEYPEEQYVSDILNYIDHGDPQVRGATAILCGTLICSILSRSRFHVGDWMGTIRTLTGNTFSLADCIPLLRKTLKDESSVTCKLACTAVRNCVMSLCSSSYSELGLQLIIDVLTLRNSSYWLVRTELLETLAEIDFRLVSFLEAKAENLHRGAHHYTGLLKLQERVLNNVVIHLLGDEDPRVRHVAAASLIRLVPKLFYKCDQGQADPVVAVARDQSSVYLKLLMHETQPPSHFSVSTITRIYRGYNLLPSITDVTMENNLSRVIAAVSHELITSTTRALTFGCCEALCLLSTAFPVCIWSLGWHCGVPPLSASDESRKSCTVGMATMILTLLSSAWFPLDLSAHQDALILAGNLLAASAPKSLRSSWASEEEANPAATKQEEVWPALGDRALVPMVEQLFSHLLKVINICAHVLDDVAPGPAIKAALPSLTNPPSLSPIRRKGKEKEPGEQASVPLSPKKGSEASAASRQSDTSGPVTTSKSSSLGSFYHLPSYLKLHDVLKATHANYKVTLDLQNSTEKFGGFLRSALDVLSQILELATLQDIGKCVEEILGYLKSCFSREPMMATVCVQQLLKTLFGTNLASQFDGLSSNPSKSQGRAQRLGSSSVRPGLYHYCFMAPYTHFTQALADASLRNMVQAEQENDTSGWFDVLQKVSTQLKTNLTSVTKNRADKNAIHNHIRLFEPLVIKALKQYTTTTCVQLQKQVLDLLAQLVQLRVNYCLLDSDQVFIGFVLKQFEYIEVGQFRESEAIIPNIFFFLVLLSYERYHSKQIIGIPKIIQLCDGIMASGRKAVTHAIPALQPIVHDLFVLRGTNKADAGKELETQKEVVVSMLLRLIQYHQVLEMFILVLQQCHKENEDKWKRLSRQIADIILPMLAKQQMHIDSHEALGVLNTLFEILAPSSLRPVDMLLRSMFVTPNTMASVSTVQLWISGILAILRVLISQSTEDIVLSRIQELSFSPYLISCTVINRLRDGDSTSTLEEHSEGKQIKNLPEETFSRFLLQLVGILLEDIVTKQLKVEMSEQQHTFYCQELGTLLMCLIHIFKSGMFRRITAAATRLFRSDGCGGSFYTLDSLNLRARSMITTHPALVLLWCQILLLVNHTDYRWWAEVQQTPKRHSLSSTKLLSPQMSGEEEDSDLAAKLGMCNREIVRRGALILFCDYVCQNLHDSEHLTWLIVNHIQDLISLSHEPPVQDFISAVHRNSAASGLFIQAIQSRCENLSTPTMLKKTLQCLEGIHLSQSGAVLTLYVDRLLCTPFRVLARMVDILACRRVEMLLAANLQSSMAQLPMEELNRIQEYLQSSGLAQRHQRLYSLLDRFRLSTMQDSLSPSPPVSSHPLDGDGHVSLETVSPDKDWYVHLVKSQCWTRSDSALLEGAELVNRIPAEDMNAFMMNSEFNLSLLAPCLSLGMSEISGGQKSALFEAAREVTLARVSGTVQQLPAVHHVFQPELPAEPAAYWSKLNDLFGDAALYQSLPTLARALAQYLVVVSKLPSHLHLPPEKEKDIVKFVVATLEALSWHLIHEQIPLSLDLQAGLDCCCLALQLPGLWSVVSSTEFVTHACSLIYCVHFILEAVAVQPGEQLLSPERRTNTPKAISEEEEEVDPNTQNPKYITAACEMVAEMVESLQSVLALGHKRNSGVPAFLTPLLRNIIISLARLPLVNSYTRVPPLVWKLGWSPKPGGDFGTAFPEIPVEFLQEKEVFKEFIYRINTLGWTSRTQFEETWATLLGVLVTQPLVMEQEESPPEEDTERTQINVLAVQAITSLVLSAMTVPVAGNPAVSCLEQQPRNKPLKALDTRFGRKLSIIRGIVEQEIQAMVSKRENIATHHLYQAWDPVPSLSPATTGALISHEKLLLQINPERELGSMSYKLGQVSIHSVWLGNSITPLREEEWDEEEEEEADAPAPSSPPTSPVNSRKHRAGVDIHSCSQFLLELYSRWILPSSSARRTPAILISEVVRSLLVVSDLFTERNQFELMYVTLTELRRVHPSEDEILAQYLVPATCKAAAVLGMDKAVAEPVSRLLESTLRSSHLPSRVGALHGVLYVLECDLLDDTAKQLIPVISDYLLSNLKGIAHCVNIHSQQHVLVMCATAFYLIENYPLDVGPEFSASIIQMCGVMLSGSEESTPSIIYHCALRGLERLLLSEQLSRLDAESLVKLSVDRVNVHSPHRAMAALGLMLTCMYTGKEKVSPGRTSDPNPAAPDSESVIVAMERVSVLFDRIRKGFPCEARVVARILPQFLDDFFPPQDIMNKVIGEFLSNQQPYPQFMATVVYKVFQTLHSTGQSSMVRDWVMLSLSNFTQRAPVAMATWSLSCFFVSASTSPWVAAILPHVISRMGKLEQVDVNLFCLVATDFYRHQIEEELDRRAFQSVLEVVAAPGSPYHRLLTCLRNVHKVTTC
Pf apPOL block = Pf-apPOL DNA polymerase inhibition. inhibition, % at 10 µM. AID 1794808. 210,000 tested, 0.25% active. Recombinant Pf-apPOL, molecular beacon fluorescence, 1.5 h
Active calls of the source: *; nt = no result given. No stated cut-off is given here; in the data, active means inhibition above about 50%; inactive means the rest.

SMILES | mHTT CaM bind | Pf apPOL block
CCNC(=O)C1CCN(c2nc3ccc(-c4ccc(F)cc4)nc3s2)CC1 | 1 | -3
CC(C)CN1CCn2cc(C(=O)N3CCN(c4ccccc4Cl)CC3)nc2C1 | 46 | -4
CCC(=O)N(C)CC(=O)N1N=C(c2ccc(C)c(C)c2)CC1c1ccc(C)cc1 (centres undefined) | 47 | 0
Cc1cc(C)c(C#N)c(SC2CC(=O)N(c3ccccc3)C2=O)n1 (centres undefined) | 21 | -3
Nn1c(CO)nnc1SCc1cc(Cl)cc2c1OCOC2 | 1 | nt
COc1ccccc1CN1COc2ccc3c(c2C1)OC(=Cc1cccnc1)C3=O | 3 | -10
O=C(c1ccsc1)N1CCN(c2nnc3c(Cl)cccn23)CC1 | 32 | -1
N#Cc1c(N)nc(SCC(=O)c2ccc([N+](=O)[O-])cc2)c(C#N)c1-c1ccccc1 | 15 | -1
O=C1c2ccc3ccccc3c2-c2cccc3cccc1c23 | nt | 23
Cc1ccc(NC(=O)CN2CCC3(CC2)N=C(c2ccccc2)C(=O)N3)cc1F | 55* | -3
CCOc1ccccc1NC(=O)c1c(NCc2ccccn2)sc2c1CCCC2 | 30 | -27
COc1ccc(C(=O)C=Cc2ccc(OC)c(OC)c2)c(OC)c1 | 13 | -16
O=C1OCCN1C(=O)[C@H]1[C@H](c2ccc(F)cc2)C(c2cccc(Cl)c2)=NN1c1ccccc1 | 19 | 1
C=CSc1sc(Cl)c(N2CCOCC2)c1[N+](=O)[O-] | 34 | 0
Cc1ccc(C(=O)Nc2ccc(N3CCOCC3)cc2)cc1C | 11 | 3
Oc1ccc(Cl)cc1C1=NNC(c2ccc3c(c2)OCCO3)C1 (centres undefined) | 63* | -3
Cc1ccc(S(=O)(=O)Nc2cccc3cccnc23)cc1 | 38 | -45
COc1cc(C)c(CNc2cc(C)ccc2OC)cc1C | 89* | -7
O=c1ccc(-c2ccc(F)cc2)nn1CCc1nc(-c2ccccc2Cl)no1 | -6 | -5
O=C(NCCn1ccc2ccccc21)C1(c2ccc(Cl)cc2)CCCC1 | 83* | 8
Brc1ccc(-n2cc(-c3ccccc3)c3c(NCC4CCCO4)ncnc32)cc1 (centres undefined) | -2 | -3
O=C(Nc1cccc(C(F)(F)F)c1)N1CC2CCCN2c2ccccc21 (centres undefined) | 81* | 0
CC(=O)c1ccc(S(=O)(=O)NCCC2CCN(C(=O)c3ccc(C)cc3)CC2)cc1 | 57* | 3
O=C1CSC2(C(=O)Nc3ccc(Br)cc32)N1c1cccc([N+](=O)[O-])c1 (centres undefined) | 17 | -12
CCCCNc1nc2ccncc2n(Cc2ccccc2)c1=O | -2 | -6
SMILES | mHTT CaM bind | Pf apPOL block
N#CNC(=NS(=O)(=O)c1ccc(Cl)cc1)c1ccccc1 | 3 | -1
COc1ccc(C2=NC3(CCN(CC(=O)Nc4ccccc4)CC3)NC2=O)cc1 | 8 | -2
O=C1CCC[C@@H]2C[C@@]3(C[C@@H]4CCN1[C@H]24)Nc1cc([N+](=O)[O-])ccc1NC3=NC1CCCCC1 | 51* | -3
COc1ccc(Nc2n[nH]nc2C(=O)Nc2cccc(SC)c2)cc1 | 50* | 2
COc1ccc2nc(N3CCC(C(=O)N4CCOCC4)CC3)sc2c1 | -2 | 0
O=C1Nc2ccc(Br)cc2/C1=C\c1c(Cl)cccc1Cl | 100* | 3
Cc1ccc(C(=O)N2CCC(c3nc(-c4cccnc4)n[nH]3)CC2)s1 | 6 | 1
Oc1ccccc1C(O)c1ccccc1 (centres undefined) | 0 | -12
O=C(c1ccc2c(c1)C1C=CCC1C(c1ccc([N+](=O)[O-])cc1)N2)N1CCCCCC1 (centres undefined) | 96* | -2
CCCCC1=NN(C(=O)c2cccc(Cl)c2)C(O)(C(F)(F)F)C1 (centres undefined) | -9 | 57*
O=C1Nc2ccc(Cl)cc2/C1=C/c1ccccc1 | 65* | 0
Nc1c2c(nn1C1CCS(=O)(=O)C1)CCCC2 (centres undefined) | 0 | 2
Cc1cc(=O)oc(C)c1C(=O)N(C)C1CCCCC1 | 7 | -9
Cc1cc(C)nc(Nc2nc(CC(=O)NCc3ccccn3)cs2)n1 | 13 | -4
COc1ccc(-c2nnc(C)c(N3CCC(C)CC3)n2)cc1 | 8 | -2
Cc1oc(C2CCN(C(=O)CC3CCCC3)CC2)nc1C(=O)N1CCCC1 | 5 | 2
O=[N+]([O-])c1ccc(C2Nc3c(I)cccc3C3C=CCC32)cc1 (centres undefined) | 49 | 4
COc1ccccc1C1CC(c2ccc(Br)cc2)=NN1C(=O)c1cccnc1 (centres undefined) | 53* | -3
O=C1NC2(CCCN(C(=O)c3ccncc3)C2)N=C1c1ccccc1 (centres undefined) | -6 | -1
COc1ccccc1C1CC(c2cccc(C)c2)=NN1C(=O)CN1CCCCC1 (centres undefined) | 45 | -2
Cc1ccc(NC2=C([N+](=O)[O-])CS(=O)(=O)C2)cc1 | -3 | -5
CC1C(=O)N(c2ccccc2Cl)CCN1C(=O)c1cccc(F)c1 (centres undefined) | -11 | 0
O=C1C(=O)N(Cc2csc(-c3ccc(Cl)cc3)n2)c2ccc(Br)cc21 | 46 | 0
CC(=O)N(Cc1ccc2c(c1)OCO2)Cc1cc(-c2ccc(C)cc2C)on1 | 61* | -3
COc1ccc(NC(=O)N2CCn3cccc3C2Cc2ccccc2)cc1OC (centres undefined) | 59* | 2
SMILES | mHTT CaM bind | Pf apPOL block
CC1=C(C(=O)Nc2ccc(C)cn2)C(c2ccc(F)cc2)C2=C(CCCC2=O)N1 (centres undefined) | 3 | -65
COc1ccccc1CC(=O)N1CCC(c2nc(C(=O)N3CCOCC3)c(C)o2)CC1 | 8 | -3
COc1ccc(C(=O)N2CCCc3cc(C)ccc32)nn1 | -2 | -2
Cc1cc(C)c(S(=O)(=O)N=C2C=CC(=O)c3ccccc32)c(C)c1 | 66* | 0
Cc1cccc(C(=O)Nc2ccc3c(c2)Sc2ncccc2C(=O)N3C)c1 | 65* | -3
Cc1ccc(N2C(=O)CSC2c2ccccc2F)cc1C (centres undefined) | -12 | 4
Cc1ccc(-n2nc3cc(N)c(Cl)cc3n2)cc1 | 59* | 7
Cc1cc(Cl)ccc1NC(=O)CN1CCN(Cc2ccc3c(c2)OCO3)CC1 | 54* | -7
CCN1CCN(C(=O)c2ccc(CN3CCN(c4ccc(C)cc4)CC3)o2)CC1 | 17 | -10
CC(C)Oc1cccc(C(=O)Nc2ccc(N3CCCC3)cc2)c1 | 99* | -7
O=C(c1ccncc1)N1CCc2c(nc3cc(-c4ccccc4Cl)[nH]n3c2=O)C1 | 10 | 2
Cc1cc2ncn(CC(O)COc3ccc(I)cc3)c2cc1C (centres undefined) | 32 | 0
Cc1ccccc1S(=O)(=O)N1CCc2c(c(COCc3ccccc3)nn2C)C1 | 60* | 3
Cc1ccc(Cl)cc1-c1ccc(/C=C/[N+](=O)[O-])o1 | 77* | 0
COc1cccc(C2C=C(c3ccc(Br)cc3)Nc3nnnn32)c1OC (centres undefined) | 2 | -3
CN1C/C(=C/c2ccco2)C(=O)/C(=C/c2ccco2)C1 | 30 | nt
Cc1noc(C)c1CC(=O)N1CCCC2(C1)Nc1ccccc1NC2=NC(C)(C)C (centres undefined) | 34 | -2
Cc1ccc(Sc2c(C)nn(S(=O)(=O)c3ccccc3[N+](=O)[O-])c2C)cc1 | 50* | 1
CC1=NN(c2cccc(Cl)c2)C(=O)/C1=C/c1ccc(-c2ccc(C(=O)O)c(Cl)c2)o1 | 52* | -6
